High-throughput results deposited in PubChem BioAssay by several laboratories.
ALR H2O2 inh: inhibitors of human sulfhydryl oxidase ALR; inhibition, % (no concentration beside the values); purified ALR, DTT oxidation, H2O2 HRP-luminol luminescence; 290,000 compounds, 3.8% hits; P55789;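 active means mean replicate inhibition above about 79%, with every replicate also reaching it, limit read from the data; inconclusive means only one of the two criteria met; inactive means mean below limit and not every replicate reaching it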
PHOSPHO1 inh: blocks human PHOSPHO1 phosphatase activity | recombinant PHOSPHO1, absorbance phosphatase assay | inhibition, % at 13.3 µM | 290,000 compounds, 1.1% hits | AID 1565; in the data active means inhibition above about 60%
Target sequence (Q8TCT1 whole entry, looked up): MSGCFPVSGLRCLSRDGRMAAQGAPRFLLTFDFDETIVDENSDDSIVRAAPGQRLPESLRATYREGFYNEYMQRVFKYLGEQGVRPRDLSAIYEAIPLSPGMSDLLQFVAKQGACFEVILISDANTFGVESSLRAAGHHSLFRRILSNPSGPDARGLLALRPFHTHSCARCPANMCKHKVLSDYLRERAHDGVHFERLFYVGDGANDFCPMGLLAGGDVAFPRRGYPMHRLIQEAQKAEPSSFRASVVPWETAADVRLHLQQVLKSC
rCAG RNA binder: binds r(CAG) RNA repeats. r(CAG) RNA repeat, TO-PRO-1 dye displacement fluorescence. 370,000 compounds, 1.3% hits. inhibition, % at 3 µM;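 active means inhibition above the plate cutoff, the mean of all test compounds on that plate plus 3 SD, cut at about 35% in these data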;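 further: higher means more dye released from RNA so lower well fluorescence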
aDG glyco up: increases alpha dystroglycan glycosylation; Pro5-aDG cells, alpha-DG glycosylation AlphaScreen (IIH6); 0% Pro5, 100% B10-LARGE cell signal; activation, % at 10 µM; 360,000 compounds, 0.22% hits;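 active means activation of at least 8% versus controls, or a plate z-score of at least 8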;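 further: Pro5 are CHO cells carrying HIG-tagged alpha-DG that lacks glycosylation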
A3G deaminase: APOBEC3G (human) deaminase inhibition; Q9HC16; AID 493012; inhibition, % at 20 µM; recombinant A3G, ssDNA deamination FAM/TAMRA fluorescence; 330,000 compounds, 0.28% hits;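 active means inhibition of at least 40% at 20 µM, with no more than 30% in the related APOBEC3A deaminase screen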
A3A deaminase: blocks human APOBEC3A ssDNA deamination; P31941; recombinant A3A, FAM/TAMRA ssDNA deamination fluorescence; inhibition, % at 20 µM; 330,000 compounds, 0.41% hits; AID 493011;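 active means at least 40% inhibition at 20 µM here, with at most 30% in a related deaminase screen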
Target sequence (P31941 whole entry, looked up): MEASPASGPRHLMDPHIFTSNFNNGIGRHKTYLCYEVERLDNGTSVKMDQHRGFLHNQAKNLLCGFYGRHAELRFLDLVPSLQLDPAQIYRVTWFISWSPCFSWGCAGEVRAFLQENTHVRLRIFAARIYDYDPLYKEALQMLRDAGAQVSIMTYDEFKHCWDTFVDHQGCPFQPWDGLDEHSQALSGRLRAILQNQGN
A number is an active result. Hits are enriched below; roughly 5.4% of the tested compounds scored in any of these assays.

Screening COc1ccc(C2=CSC3=NCCN23)cc1F returned ALR H2O2 inh 85, PHOSPHO1 inh inactive, rCAG RNA binder inactive, aDG glyco up inactive, A3G deaminase inactive and A3A deaminase inactive.
CC(C)CC(=O)Nc1ccc(C(=O)NNC(=S)NC(=O)C2CCCCC2)cc1 was read as ALR H2O2 inh inactive, PHOSPHO1 inh 93, rCAG RNA binder inactive, aDG glyco up inactive, A3G deaminase inactive and A3A deaminase inactive.
COC(=O)C1=C(C)N(Cc2ccccc2C(F)(F)F)C(=NCc2ccc3c(c2)OCO3)NC1c1cccc(C(F)(F)F)c1 (configuration not stated) was read as rCAG RNA binder inactive.
`CCOC(=O)C1=C(C)NC2=C(C(=O)CC(C)(C)C2)C1c1cccc(C)n1` (configuration not stated) gave ALR H2O2 inh inactive, PHOSPHO1 inh inactive, rCAG RNA binder inactive, aDG glyco up inactive, A3G deaminase inactive and A3A deaminase inactive.
`Cc1ccc(C(=O)Nc2ccc3c(c2)nc2n3CCSC2)cc1` gave ALR H2O2 inh 98, PHOSPHO1 inh inactive, rCAG RNA binder inactive, aDG glyco up inactive, A3G deaminase inactive and A3A deaminase inactive.
For CCOC(=O)CC[C@@H]1CC[C@]2(CCCN(C(=O)c3ccco3)C2)O1 the results were rCAG RNA binder inactive.
CCN(CCCNC(=O)C1CCC(=O)N1C(C)C)c1cccc(C)c1 (configuration not stated) was read as ALR H2O2 inh 99, PHOSPHO1 inh inactive, rCAG RNA binder inactive, aDG glyco up inactive, A3G deaminase inactive and A3A deaminase inactive.
For N#CCCCc1cn(-c2nc3ccccc3s2)nn1 the results were rCAG RNA binder inactive and aDG glyco up inactive.
Screening O=c1cc(O)nc(SCc2ccccc2)[nH]1 returned ALR H2O2 inh 98, PHOSPHO1 inh inactive, rCAG RNA binder inactive, aDG glyco up inactive, A3G deaminase inactive and A3A deaminase inactive.
`CCOC(=O)Cc1csc(NC(=O)CSC2=NCCS2)n1` gave ALR H2O2 inh 98.5, PHOSPHO1 inh inactive, rCAG RNA binder inactive, aDG glyco up inactive, A3G deaminase inactive and A3A deaminase inactive.
For Cc1c(C2Nc3ccccc3NC3=C2C(=O)CC(C)(C)C3)cnn1C (configuration not stated) the results were ALR H2O2 inh inactive, PHOSPHO1 inh inactive, rCAG RNA binder inactive, aDG glyco up inactive, A3G deaminase inactive and A3A deaminase inactive.
CCCCn1c(SCN2C(=O)c3ccccc3C2=O)nc2cc(S(N)(=O)=O)ccc21 was read as PHOSPHO1 inh 90.0, rCAG RNA binder inactive and aDG glyco up inactive.
Screening COc1ccc(NS(=O)(=O)c2ccc3nc(COc4ccc(C#N)cc4)[nH]c3c2)cc1 returned ALR H2O2 inh 98, PHOSPHO1 inh inactive, rCAG RNA binder inactive, aDG glyco up inactive, A3G deaminase inactive and A3A deaminase inactive.
`CCCCCCCc1c(C)nc(N2CCOCC2)[nH]c1=O` gave ALR H2O2 inh inactive, PHOSPHO1 inh inactive, rCAG RNA binder inactive, aDG glyco up inactive, A3G deaminase inactive and A3A deaminase inactive.
`CN1CSC2=C(C#N)C(c3cccc(OCc4ccccc4)c3)CC(=O)N2C1` (configuration not stated) gave PHOSPHO1 inh inactive, rCAG RNA binder inactive, aDG glyco up inactive, A3G deaminase inactive and A3A deaminase inactive.
Screening COc1ccccc1NCCC(=O)OCC(=O)NC1CCCCC1 returned ALR H2O2 inh 99, PHOSPHO1 inh inactive, rCAG RNA binder inactive, aDG glyco up inactive, A3G deaminase inactive and A3A deaminase inactive.
Cn1c(SCC(=O)c2ccccc2)nnc1-c1cnccn1 was read as ALR H2O2 inh 97, PHOSPHO1 inh 83, rCAG RNA binder inactive, aDG glyco up inactive, A3G deaminase inactive and A3A deaminase inactive.
`C#CCNC(=O)C[C@H]1C[C@@]2(C(=O)OC)C(=C[C@H](COCc3ccccc3)O[C@@H]2C)N(CCC2=CCCCC2)C1=O` gave rCAG RNA binder inactive.
Screening COc1cccc(-c2cc(C(F)(F)F)n3nc(N)nc3n2)c1 returned ALR H2O2 inh 95, PHOSPHO1 inh inactive, rCAG RNA binder inactive, aDG glyco up inactive, A3G deaminase inactive and A3A deaminase inactive.
C[n+]1cccc2ccc3c(c21)OC(N)=C(C#N)C3c1ccccc1 (configuration not stated) was read as ALR H2O2 inh inactive, PHOSPHO1 inh inactive, rCAG RNA binder inactive, aDG glyco up inactive, A3G deaminase inactive and A3A deaminase inactive.
`O=C(c1ccc(Br)cc1)c1cc2ccc(O)cc2oc1=O` gave ALR H2O2 inh 97, PHOSPHO1 inh inactive, rCAG RNA binder inactive, aDG glyco up inactive, A3G deaminase inactive and A3A deaminase inactive.
For Cc1ccc(Cn2cc(/C=N/Nc3ccc([N+](=O)[O-])cn3)c3ccccc32)cc1 the results were ALR H2O2 inh inactive, PHOSPHO1 inh inactive, rCAG RNA binder inactive, aDG glyco up inactive, A3G deaminase inactive and A3A deaminase inactive.
For CCN(CC)C(=O)CC[C@@H]1CC[C@]2(CCCN(Cc3ccncc3)C2)O1 the results were rCAG RNA binder inactive.
COc1cccc(COC(=O)CSCC(=O)Nc2cccc(C)c2)c1OC was read as ALR H2O2 inh inactive, rCAG RNA binder inactive, aDG glyco up inactive, A3G deaminase inactive and A3A deaminase inactive.
`C=CCN1C(=O)[C@@H](CC(=O)N2CCOCC2)[C@]2(C(=O)OC)CCCCC=C12` gave rCAG RNA binder inactive.
For COc1ccc(CNC(=O)c2sc3nc(C)c(Cl)c(C)c3c2N)cc1 the results were rCAG RNA binder inactive.
For Cc1c(C)n(CC(O)CN(CCO)CCO)c2ccccc12 (configuration not stated) the results were ALR H2O2 inh inactive, PHOSPHO1 inh inactive, rCAG RNA binder inactive, aDG glyco up inactive, A3G deaminase inactive and A3A deaminase inactive.
For CN(C)c1nc(Oc2ccc(/C=N/O)cc2)nc(N(C)C)n1 the results were ALR H2O2 inh 99, PHOSPHO1 inh inactive, rCAG RNA binder inactive, aDG glyco up inactive, A3G deaminase inactive and A3A deaminase inactive.
For CC(C)OCCCNC(=O)C1CCC(=O)N1C(C)C (configuration not stated) the results were ALR H2O2 inh inactive, PHOSPHO1 inh inactive, rCAG RNA binder inactive, aDG glyco up inactive, A3G deaminase inactive and A3A deaminase inactive.
For CSc1nc(C)cc(C)c1C#N the results were PHOSPHO1 inh inactive, rCAG RNA binder inactive, aDG glyco up inactive, A3G deaminase inactive and A3A deaminase inactive.
For COC(=O)[C@]12C[C@H](CC(=O)NCCCN3CCCC3=O)C(=O)N(Cc3ccc4c(c3)OCO4)C1=C[C@H](C(C)C)O[C@@H]2C1CC1 the results were rCAG RNA binder inactive.
For COC(=O)[C@]12C[C@H](CC(=O)NCc3cccc4ccccc34)C(=O)N(Cc3ccccc3)C1=C[C@H](C1CCCC1)O[C@@H]2C the results were rCAG RNA binder inactive.
For O=C(O)c1ccccc1-c1c2cc(I)c(=O)c(I)c-2oc2c(I)c(O)c(I)cc12 the results were ALR H2O2 inh 81.6, rCAG RNA binder inactive, aDG glyco up inactive, A3G deaminase inactive and A3A deaminase inactive.
